51 compounds from PubChem BioAssay AID463075 (University of Pittsburgh Molecular Library Screening Center, 2010) can be followed below.

The structures appear in SMILES notation. Where “and” joins values, the source holds several entries; their conditions need not be identical. Identical values can stand only once. Among all 220,000 compounds or so, about 150 (0.068%) were called active.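 Rule for the calls: active = activation, meaning protection from cell death, of at least 50% relative to plate controls; inactive = activation below 50%.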 The sample as a whole holds a higher share of actives than the screen did.

The test in a line: rescue of FADD-deficient Jurkat cells from TNF-alpha death – single concentration, primary screen (AID 463075).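 Note: necroptosis triggered by 40 ng/mL TNF-alpha added together with compound.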 The conditions noted are these: Jurkat FADD-/- TNF necroptosis rescue, ATP luminescence, 24 h; at 10 µM; stronger effect = higher value; 0 = TNF only, 100 = no-TNF cells.
Take `COc1ccc(S(=O)(=O)Nc2ccc(F)cc2)c(C)c1C`: the activation (protection from cell death) is -1.23% (inactive).
For `C=CCNC(=O)c1cc2nc(C3CC3)cc(C(F)F)n2n1`, the activation (protection from cell death) is 0.00242% (inactive).
With `Clc1ncn(CCOc2ccccc2)c1Cl`, the activation (protection from cell death) is 3.48% (inactive).
`COC(=O)c1ccc(CN(c2ccccc2OC)S(=O)(=O)c2cccs2)o1`: the activation (protection from cell death) is 0.0719% (inactive).
As for `COc1ccc(-n2c(SC)nc(O)cc2=O)cc1`, the figure is 0.231% (inactive); as for `CN(C)Cc1ccc(F)cc1Sc1cc(Cl)ccc1Cl`, 0.603% (inactive); as for `O=C(O)c1ccccc1-c1ccccc1C(=O)NCc1cccnc1`, 0.395% (inactive).
As to `CCN(C(=O)COc1cccnc1[N+](=O)[O-])C1CCS(=O)(=O)C1` (stereo unspecified), the activation (protection from cell death) is 0.598% (inactive).
As for `Cc1ccc(S(=O)(=O)N2CCN(CC(=O)N/N=C/c3cc([N+](=O)[O-])ccc3Cl)CC2)cc1`, the activation (protection from cell death) is 4.63% (inactive).
As for `Cc1nnsc1C(=O)Nc1cccc(Cl)c1C`, the figure is 5.62% (inactive).
Consider `Cc1cccc(NC(=O)c2nc[nH]c2C(=O)NCC(=O)OCc2ccccc2)c1`, for which the activation (protection from cell death) is -9.45% (inactive).
Regarding `Cc1ccc(N2C(=O)SC(N(CC(=O)O)c3ccc(C)cc3)C2=O)cc1` (stereo unspecified), the activation (protection from cell death) was 0.355% (inactive).
On to `S=C(Nc1ccc(Br)cc1Cl)NC1CCN(Cc2ccccc2)CC1`, for which the activation (protection from cell death) is 1.9% (inactive).
`CCc1ccccc1NC(=O)CN(c1ccc(OC)cc1OC)S(=O)(=O)c1ccccc1[N+](=O)[O-]`: the activation (protection from cell death) is 0.342% (inactive).
For `Oc1ccc(/C=N/Nc2ccc(C(F)(F)F)cn2)cc1O`, the activation (protection from cell death) is 30.8% (inactive).
As for `Cc1nc(-c2ccccc2)cn2c1nc1ccccc12`, the figure is 0.981% (inactive); as for `CCN(CC)C(=O)CSc1nnc(CNc2ccc(F)cc2)n1Cc1ccco1`, 0.256% (inactive).
As for `N#Cc1c(N2CCCCC2)nc(N)c2c(N)nc(SCC(=O)O)cc12`, the figure is -7.92% (inactive); as for `CC1CCc2c(nc3ncnn3c2Nc2ccc(OC(F)(F)F)cc2)C1` (stereo unspecified), -5.14% (inactive); as for `Cc1csc(Nc2ccc(Cl)cc2)[n+]1-c1ccc(Cl)cc1`, 52.7% (active).
For the compound `CN(C(=O)c1c(Cl)cnn1C)C12CC3CC(CC(C3)C1)C2`, the activation (protection from cell death) is -0.801% (inactive).
Next, `C=C1C2C[C@H](O)C(C)(C)[C@@]2(O)[C@H](O)C[C@]23C[C@@](C)(O)[C@H](CC[C@H]12)[C@H]3O` (stereo partly specified): 1.07% (inactive); `CCCCS(=O)c1snnc1C` (stereo unspecified): -0.406% (inactive).
As for `CCOC(=O)C1=C(c2ccccc2)NC(=S)NC1c1ccc(Cl)cc1` (stereo unspecified), the figure is -2.28% (inactive); as for `COc1ccc(C(=O)NC2CCN(C(=S)Nc3ccccc3)CC2)cc1`, 0.717% (inactive).
Take `Cc1nnsc1C(=O)N/N=C/c1ccccc1Cl`: the activation (protection from cell death) was 3.7% (inactive).
In the case of `CC(=O)Nc1nc2c(s1)C(=O)NCC(C)(C)C2`, the activation (protection from cell death) was 0.16% (inactive).
Take `COC(=O)c1ccc(NC(=O)CSc2nncc3ccc(OC)c(OC)c23)cc1`: the activation (protection from cell death) was -0.335% (inactive).
Next, `CCOC(=O)C1=NN(c2ccc(Cl)cc2)/C(=C/C2=NCCc3cc(OC)c(OC)cc32)S1`: -2.32% (inactive); `CCCCCCC12CCC(C(=O)O)(CC1)CC2`: -1.53% (inactive); `C=CCn1c(P(C)(=O)O)nc2ccccc21`: 1.54% (inactive) and 0.149% (inactive).
As for `CCOC(=O)CNC(=O)N1c2ccccc2Sc2ccccc21`, the figure is -1.84% (inactive); as for `Cc1ccc2nc(SC(C)C(=O)NCc3ccco3)[nH]c2c1` (stereo unspecified), -0.614% (inactive).
With `CCN(Cc1ccncc1)C(=O)c1cccc(S(=O)(=O)N2CCOCC2)c1`, the activation (protection from cell death) was 0.919% (inactive).
As for `Cc1ccc(NC(=O)c2ccc(Oc3ncccn3)cc2)cc1`, the figure is -0.146% (inactive); as for `C=CCOc1c(CNn2cn[nH]c2=S)cccc1OC`, -0.439% (inactive).
As for `CCN(CC(=O)Nc1cccc(S(N)(=O)=O)c1)Cc1nc2ccccc2c(=O)[nH]1`, the activation (protection from cell death) was 2.32% (inactive).
Next, `CCOC(=O)CN(C(=O)COc1nc(-c2ccccc2)cc(C)c1C#N)c1ccc(F)cc1`: 0.588% (inactive); `Cc1nn(CC(=O)Nc2ccc3c(c2)OCO3)c(C)c1[N+](=O)[O-]`: 0.0311% (inactive).
Next, `CN(C)CCCn1c(SCCN2C(=O)c3ccccc3C2=O)nc2ccccc2c1=O`: 0.858% (inactive).
Consider `O=C(Cc1cccc2ccccc12)NNC(=O)Nc1ccc(Cl)cc1`, for which the activation (protection from cell death) is 7.05% (inactive).
As for `CC(C)Cc1ccc(C(C)C(=N)N)cc1` (stereo unspecified), the figure is 0.316% (inactive).
On to `CCCCN(C)CCNC(=O)CSCc1ccc(C)cc1`, for which the activation (protection from cell death) was 1.41% (inactive).
`O=C1CC(NNc2ccccc2)C(=O)N1c1cccc(Cl)c1` (stereo unspecified): the activation (protection from cell death) is -2.98% (inactive).
As for `O=C(Cc1ccccc1)N1N=C(c2ccncc2)CC1(O)C(F)(F)F` (stereo unspecified), the figure is -1.22% (inactive); as for `O=C(CCc1ccccc1)Nc1ncc([N+](=O)[O-])s1`, 9.81% (inactive).
With `NC(=O)c1ccc(NC(=O)COC(=O)C(Cc2ccccc2)NC(=O)c2ccccc2)cc1` (stereo unspecified), the activation (protection from cell death) was 0.97% (inactive).
With `O=C(NC(Cc1c[nH]c2ccccc12)C(=O)N/N=C/c1ccc(Br)cc1)c1cccs1` (stereo unspecified), the activation (protection from cell death) was -2.26% (inactive).
`Cc1nonc1C(=O)N/N=C/c1ccc(O)cc1`: the activation (protection from cell death) was 1.53% (inactive).
As for `CCCCCCCNc1nc(Cl)nc(NCCO)n1`, the figure is 5.58% (inactive); as for `CCCN=C1NC(=O)C(CC(=O)NCCc2ccc(OC)c(OC)c2)S1` (stereo unspecified), 1.06% (inactive).
